We go through 37 molecules from PubChem BioAssay (NCATS).

Several values for one entry are separate records, joined by “and”; a condition that tells them apart may be missing. Equal entries are not always repeated. Inconclusive results are not listed. Activity calls are given as the source filed them. Calls follow the shape of the dose curve; as a rule, active = well fitted inhibition curve with a large enough effect; inconclusive = small, poorly fitted or top-dose-only effect; inactive = flat fitted curve, though single readings scatter.
% is scaled to controls: 0 for no effect and ±100 for the full control effect; potency is read from the fitted curve at half-maximal effect.

The assay deals with KB-3-1. The assay can be described thus: Cytotoxic Profiling of Annotated Libraries Using Quantitative High-Throughput Screening (AID 1296008). Also: nearly all actives have a fitted effect of over 60% in size. The conditions noted are these: Five cell lines viability, CellTiter-Glo ATP luminescence, 48-72 h; max response: hits give low values. The method in brief:
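Compounds were pin-transferred onto cells and incubated 48 or 72 hr at 37 degree Celsius, 95% humidity. CellTiter-Glo was added, plates sat 10 min at room temperature, then ATP-coupled luminescence was imaged as the viability read-out.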
Take `Cn1cc(NC(=O)c2cc(NC(=O)c3cc(NC=O)cn3C)cn2C)cc1C(=O)NCCC(=N)N`: the max response is 2.85% (inactive).

As for `CCCc1nc(C(C)(C)O)c(C(=O)OCc2oc(=O)oc2C)n1Cc1ccc(-c2ccccc2-c2nn[nH]n2)cc1`, the max response was -0.562% (inactive).

For `C=CCN1CCCC1CNC(=O)c1cc(S(N)(=O)=O)cc(OC)c1OC` (configuration not stated), the max response is 5.61% (inactive).

Regarding `CCCCCCCCCCCCCCCCCC[N+](C)(C)CCC[Si](OC)(OC)OC`, the max response is 8.62% (inactive). On the same count and under the same terms, the result for `CCCCC(=O)O[C@H]1CC[C@H]2[C@@H]3CCc4cc(O)ccc4[C@H]3CC[C@]12C` reads 0.0537% (inactive).

`CC(=O)Oc1cccc(C(=O)O)c1OC(C)=O`: the max response was -11.2% (inactive).

Regarding `O=C1c2ccccc2C(=O)C1c1ccc(Cl)cc1`, the max response was -7.12% (inactive). Same read-out and setting: the result for `CC(=O)N[C@@H](C=O)[C@@H](O)[C@H](O)[C@H](O)CO` reads 2.45% (inactive); that for `CC(C)[C@@H]1CC[C@@H](C)C[C@H]1O`, -7.15% (inactive).

`CC(C)Cc1ccc([C@@H](C)C(=O)NS(C)(=O)=O)cc1`: the max response is 3.61% (inactive). On the same count and under the same terms, the figure for `C[C@H](CCC(=O)O)[C@H]1CC[C@H]2[C@@H]3CC[C@@H]4C[C@H](O)CC[C@]4(C)[C@H]3C[C@H](O)[C@]12C` is -0.187% (inactive); for `CCC(Oc1ccccc1)C(=O)N[C@@H]1C(=O)N2[C@@H]1SC(C)(C)[C@@H]2C(=O)O` (some centres not stated) it is 9.51% (inactive). On the same count and under the same terms, the figure for `C[Si](C)(C)O[Si](C)(C)C` is -5.55% (inactive); for `O=C1NCCN1c1ncc([N+](=O)[O-])s1` it is 1.83% (inactive); for `CC1=C[C@H](O)CC(C)(C)[C@H]1/C=C/C(C)=C/C=C/C(C)=C/C=C/C=C(C)/C=C/C=C(C)/C=C/C1=C(C)C[C@@H](O)CC1(C)C` it is -11% (inactive). Still for that read-out and setting: the figure for `CCCC(=O)Nc1c(I)cc(I)c(CC(CC)C(=O)O)c1I` (configuration not stated) is -4.08% (inactive); for `O=C(OCc1ccccc1)c1cccnc1` it is -9.74% (inactive). `CCCC(CCC)C(=O)OC1C[C@H]2CC[C@@H](C1)[N+]2(C)C` (some centres not stated): the max response was 11.2% (inactive) and 16.2% (inactive). Same read-out and setting: the result for `S=C1SCN(Cc2ccccc2)CN1Cc1ccccc1` reads 37.7% (inactive). The same measure, in the same setting: the figure for `CC(C)C[C@@H](NC(=O)[C@@H](O)[C@H](N)Cc1ccccc1)C(=O)O` is 11% (inactive); for `NC[C@@H]1CC[C@@H](N)[C@@H](O[C@H]2[C@H](O)[C@@H](O[C@H]3O[C@H](CO)[C@@H](O)[C@H](N)[C@H]3O)[C@H](N)C[C@@H]2N)O1` it is 0.761% (inactive); for `CCCCC/C=C\C/C=C\C/C=C\CCCCC(=O)O` it is -2.17% (inactive). With `COc1ccc2c(c1)OC(C)(C)C(c1ccccc1)C2c1ccc(OCCN2CCCC2)cc1` (configuration not stated), the max response was -26.5% (inactive). Still for that read-out and setting: the result for `Nc1nccs1` reads -12.3% (inactive). Consider `O=C1NC(=O)[C@H]2[C@@H]1[C@@H]1C=C[C@H]2C1`, for which the max response is -8.53% (inactive). With `C/C=C/C=C/C(=O)O`, the max response is 5.4% (inactive).

`C[C@H](NCCc1ccc(O)cc1)[C@H](O)c1ccc(O)cc1`: the max response is -13.6% (inactive). The same measure, in the same setting: the result for `CCOC(=O)[C@H](CS)NCCN[C@@H](CS)C(=O)OCC` reads 6.15% (inactive); that for `CC/C(=C(/CC)c1ccc(OP(=O)(O)O)cc1)c1ccc(OP(=O)(O)O)cc1`, -7.92% (inactive); that for `Cc1cc(=O)c(C(=O)N[C@@H](C(=O)N[C@@H]2C(=O)N3C(C(=O)O)=C(CSc4nnnn4C)CS[C@H]23)c2ccc(O)cc2)c[nH]1`, 0.794% (inactive). For the molecule `N=C(N)n1cccn1`, the max response is 3.42% (inactive). Regarding `COc1ccc(C[C@H](C)NC[C@@H](O)c2ccc(O)c(NC=O)c2)cc1`, the max response was 5.8% (inactive). For `CCOC(=O)[C@@H](N)CS`, the max response was -7.89% (inactive). As for `CC1=C(/C=C/C(C)=C/C=C/C(C)=C/C(=O)Oc2c(C)c(C)c3c(c2C)CC[C@@](C)(CCC[C@H](C)CCC[C@H](C)CCCC(C)C)O3)C(C)(C)CCC1`, the max response was -1.1% (inactive). Still for that read-out and setting: the result for `COc1ccc(C(=O)c2ccc(C)cc2)c(O)c1` reads 4.04% (inactive). Consider `C=CC1=C(C(=O)O)N2C(=O)[C@@H](NC(=O)/C(=N\O)c3csc(N)n3)[C@H]2SC1` (stereo in doubt), for which the max response was 5.78% (inactive) and -12.7% (inactive).

Turning to `CCN1\C(=C/C=C/C=C/c2sc3ccccc3[n+]2CC)Sc2ccccc21`, the Potency is 9.2 µM (active).
